Results as given in the supplement of paper PMC10849652.
Of roughly 7,900 targets only a part is listed; those with a hit were picked by preference. About 0.6% of all pairs of compound and target were hits.

What was measured:
Experiment in all cases: log2 fold change, soluble protein after heating vs DMSO (PISA); higher = thermal stabilisation; K562 cells, 10 uM, 30 min; active = over 0.2 and 3.5 SD of the protein, either way, in both replicates (recomputed)
[1] = compound: NC(=O)Nc1cc(-c2cccc(F)c2)sc1C(=O)N[C@H]1CCCNC1
Method in brief: (§1)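 Soluble protein was defined as the supernatant after 21,000xg for 90 min. It came from K562 cells at 2×10^6 cells/mL given 10 μM compound for 30 min, heated in aliquots for 3 min across 48°C-58°C, pooled, and extracted in PBS with 0.5% NP-40 at 4°C, and was quantified by TMTpro 16plex LC-MS/MS with equalised channel sums. Thermal stability against control samples, from duplicates, is reported as log2 fold change.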

[2] = compound: NC(=O)c1cnc(N[C@@H]2CCCC[C@@H]2N)nc1Nc1cccc(-n2nccn2)c1
Method in brief: as §1

[3] = compound: NC1(c2ccc(-c3nc4ccn5c(=O)[nH]nc5c4cc3-c3ccccc3)cc2)CCC1
Method in brief: as §1

[4] = compound: NCC(=O)Nc1ccc(-n2nc(C(F)(F)F)cc2-c2ccc3c(ccc4ccccc43)c2)cc1
Method in brief: as §1

entinostat = compound: Nc1ccccc1NC(=O)c1ccc(CNC(=O)OCc2cccnc2)cc1 [entinostat]
Method in brief: as §1

vorinostat = compound: O=C(CCCCCCC(=O)Nc1ccccc1)NO [vorinostat]
Method in brief: as §1

citarinostat = compound: O=C(CCCCCCNC(=O)c1cnc(N(c2ccccc2)c2ccccc2Cl)nc1)NO [citarinostat]
Method in brief: as §1

silmitasertib = compound: O=C(O)c1ccc2c(c1)nc(Nc1cccc(Cl)c1)c1ccncc12 [silmitasertib]
Method in brief: as §1

[5] = compound: O=C1NC(=O)C(c2cnc3ccccn23)=C1c1cn2c3c(cc(F)cc13)CN(C(=O)N1CCCCC1)CC2
Method in brief: as §1

[6] = compound: c1cc(OCCN2CCCCC2)cc(-c2n[nH]c3ccc(-c4nnc[nH]4)cc23)c1
Method in brief: as §1

entospletinib = compound: c1cn2cc(-c3ccc4cn[nH]c4c3)nc(Nc3ccc(N4CCOCC4)cc3)c2n1 [entospletinib]
Method in brief: as §1

Measured: log2 fold change

CAMK2G isoform 6 (UniProt Q13555)
Chain of UniProt Q13555 (Q13555 whole entry, looked up): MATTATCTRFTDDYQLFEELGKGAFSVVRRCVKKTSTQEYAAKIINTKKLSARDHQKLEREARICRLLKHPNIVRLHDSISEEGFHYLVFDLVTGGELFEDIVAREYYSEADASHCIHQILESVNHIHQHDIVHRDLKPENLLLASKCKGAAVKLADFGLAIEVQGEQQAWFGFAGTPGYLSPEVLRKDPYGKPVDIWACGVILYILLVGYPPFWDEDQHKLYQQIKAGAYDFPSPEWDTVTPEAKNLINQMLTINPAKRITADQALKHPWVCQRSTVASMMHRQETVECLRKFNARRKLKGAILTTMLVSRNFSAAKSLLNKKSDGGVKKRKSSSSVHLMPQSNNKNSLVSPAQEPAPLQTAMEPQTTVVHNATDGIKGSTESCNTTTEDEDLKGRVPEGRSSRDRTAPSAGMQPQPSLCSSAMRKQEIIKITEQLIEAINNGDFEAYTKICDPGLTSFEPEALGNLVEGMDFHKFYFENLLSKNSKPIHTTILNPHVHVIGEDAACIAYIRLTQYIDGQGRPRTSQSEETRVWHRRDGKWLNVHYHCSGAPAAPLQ
inactive: [1] -0.306 | [2] -0.033 | [3] 0.038 | [4] 0.057 | entinostat 0.119 | vorinostat 0.119 | citarinostat -0.02 | silmitasertib 0.158 | [5] 0.177 | [6] -0.053 | entospletinib 0.131

COPS8 (UniProt Q99627)
Chain of UniProt Q99627 (Q99627 whole entry, looked up): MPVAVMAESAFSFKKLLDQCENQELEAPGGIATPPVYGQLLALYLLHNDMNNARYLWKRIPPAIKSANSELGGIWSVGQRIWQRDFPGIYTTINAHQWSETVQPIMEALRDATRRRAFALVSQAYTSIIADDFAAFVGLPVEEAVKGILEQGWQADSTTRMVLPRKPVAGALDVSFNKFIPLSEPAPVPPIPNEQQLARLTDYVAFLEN
inactive: [1] 0.02 | [2] 0.038 | [3] -0.042 | [4] 0.043 | entinostat 0.034 | vorinostat 0.041 | citarinostat 0.056 | silmitasertib 0.044 | [5] -0.077 | [6] 0.018 | entospletinib 0

CSNK2A2 (UniProt P19784)
Chain of UniProt P19784 (P19784 whole entry, looked up): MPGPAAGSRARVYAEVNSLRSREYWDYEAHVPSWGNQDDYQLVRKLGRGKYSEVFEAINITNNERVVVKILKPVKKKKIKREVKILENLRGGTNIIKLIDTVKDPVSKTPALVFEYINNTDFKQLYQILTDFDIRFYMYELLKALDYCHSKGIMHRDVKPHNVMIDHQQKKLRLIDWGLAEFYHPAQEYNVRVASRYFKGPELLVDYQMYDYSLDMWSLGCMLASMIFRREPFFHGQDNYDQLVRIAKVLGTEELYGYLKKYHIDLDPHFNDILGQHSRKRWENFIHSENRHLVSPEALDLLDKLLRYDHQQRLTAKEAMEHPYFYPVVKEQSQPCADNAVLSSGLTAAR
inactive: [1] -0.069 | [2] 0.008 | [3] -0.052 | [4] 0.069 | entinostat -0.015 | vorinostat 0.086 | citarinostat 0.011 | [5] -0.076 | [6] 0.022 | entospletinib 0.096
active: silmitasertib 0.873

CASC3 (UniProt O15234)
active: entospletinib 0.485
inactive: [1] 0.015 | [2] 0.238 | [3] -0.01 | [4] 0.001 | entinostat -0.039 | vorinostat -0.072 | citarinostat 0 | silmitasertib 0.054 | [5] 0.24 | [6] -0.133

COMT (UniProt P21964)
Chain of UniProt P21964 (P21964 whole entry, looked up): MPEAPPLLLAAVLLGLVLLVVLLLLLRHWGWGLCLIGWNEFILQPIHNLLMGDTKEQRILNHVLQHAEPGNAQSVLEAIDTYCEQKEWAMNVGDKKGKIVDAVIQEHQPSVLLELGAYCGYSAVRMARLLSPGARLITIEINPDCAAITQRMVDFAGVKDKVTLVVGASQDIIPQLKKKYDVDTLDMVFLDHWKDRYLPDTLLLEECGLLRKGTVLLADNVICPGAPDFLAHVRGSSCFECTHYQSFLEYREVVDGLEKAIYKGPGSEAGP
inactive: [1] -0.052 | [3] -0.015 | [4] -0.022 | entinostat -0.022 | vorinostat -0.054 | citarinostat 0.052 | silmitasertib -0.057 | [5] -0.086 | [6] 0.015 | entospletinib 0.017
active: [2] 0.356

CSTF3 (UniProt Q12996)
inactive: [1] 0.011 | [2] -0.027 | [3] -0.046 | [4] -0.032 | entinostat -0.032 | vorinostat -0.032 | citarinostat -0.021 | silmitasertib 0.029 | [5] 0.027 | [6] 0.012 | entospletinib -0.064

COA6 isoform 2 (UniProt Q5JTJ3)
Chain of UniProt Q5JTJ3 (Q5JTJ3 whole entry, looked up): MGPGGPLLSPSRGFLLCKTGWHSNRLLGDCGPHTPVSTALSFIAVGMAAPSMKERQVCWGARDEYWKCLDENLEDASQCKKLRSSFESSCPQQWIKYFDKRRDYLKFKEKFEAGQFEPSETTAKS
inactive: [1] 0.034 | [2] 0.106 | [3] -0.009 | [4] -0.018 | entinostat -0.003 | vorinostat -0.024 | citarinostat 0.053 | silmitasertib 0.01 | [5] 0.011 | [6] -0.041 | entospletinib 0.004

CD63 (UniProt P08962)
inactive: [1] -0.026 | [2] -0.001 | [3] -0.05 | [4] -0.035 | entinostat -0.004 | vorinostat -0.066 | citarinostat 0.026 | silmitasertib 0.02 | [5] 0.051 | [6] -0.063 | entospletinib -0.049

CHCHD1 (UniProt Q96BP2)
inactive: [1] 0.017 | [2] -0.142 | [3] -0.149 | [4] -0.023 | entinostat 0.03 | vorinostat 0.023 | citarinostat 0.009 | silmitasertib 0.031 | [5] -0.015 | [6] -0.169 | entospletinib -0.004

CRK (UniProt P46108)
Chain of UniProt P46108 (P46108 whole entry, looked up): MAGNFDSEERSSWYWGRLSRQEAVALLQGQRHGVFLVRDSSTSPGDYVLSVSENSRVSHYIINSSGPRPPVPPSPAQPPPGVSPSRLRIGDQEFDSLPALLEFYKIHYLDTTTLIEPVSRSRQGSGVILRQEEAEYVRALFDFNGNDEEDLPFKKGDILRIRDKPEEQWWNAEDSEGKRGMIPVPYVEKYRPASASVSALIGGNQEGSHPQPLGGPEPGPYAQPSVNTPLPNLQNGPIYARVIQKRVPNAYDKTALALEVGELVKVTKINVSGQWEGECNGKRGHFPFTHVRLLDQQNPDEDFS
active: [1] -0.81
inactive: [2] 0.004 | [3] -0.063 | [4] -0.011 | entinostat 0.026 | vorinostat -0.002 | citarinostat 0.061 | silmitasertib 0.062 | [5] -0.016 | [6] -0.016 | entospletinib -0.022

CEPT1 (UniProt Q9Y6K0)
Chain of UniProt Q9Y6K0 (Q9Y6K0 whole entry, looked up): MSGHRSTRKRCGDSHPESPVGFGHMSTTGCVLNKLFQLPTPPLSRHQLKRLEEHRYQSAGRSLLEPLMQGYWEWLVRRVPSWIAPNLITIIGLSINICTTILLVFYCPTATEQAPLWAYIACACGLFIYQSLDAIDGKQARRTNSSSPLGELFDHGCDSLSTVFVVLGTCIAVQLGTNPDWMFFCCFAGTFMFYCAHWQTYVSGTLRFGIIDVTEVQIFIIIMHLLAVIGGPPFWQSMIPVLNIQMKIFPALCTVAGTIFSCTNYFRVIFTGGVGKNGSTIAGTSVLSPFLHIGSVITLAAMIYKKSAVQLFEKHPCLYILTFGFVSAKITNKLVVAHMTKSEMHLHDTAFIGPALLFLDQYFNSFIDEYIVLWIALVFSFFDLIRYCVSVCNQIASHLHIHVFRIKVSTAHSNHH
inactive: [1] -0.065 | [2] -0.101 | [3] -0.215 | [4] -0.156 | entinostat 0.065 | vorinostat -0.078 | citarinostat -0.023 | silmitasertib -0.014 | [5] -0.054 | [6] -0.085 | entospletinib 0.033

CTBS (UniProt Q01459)
Chain of UniProt Q01459 (Q01459 whole entry, looked up): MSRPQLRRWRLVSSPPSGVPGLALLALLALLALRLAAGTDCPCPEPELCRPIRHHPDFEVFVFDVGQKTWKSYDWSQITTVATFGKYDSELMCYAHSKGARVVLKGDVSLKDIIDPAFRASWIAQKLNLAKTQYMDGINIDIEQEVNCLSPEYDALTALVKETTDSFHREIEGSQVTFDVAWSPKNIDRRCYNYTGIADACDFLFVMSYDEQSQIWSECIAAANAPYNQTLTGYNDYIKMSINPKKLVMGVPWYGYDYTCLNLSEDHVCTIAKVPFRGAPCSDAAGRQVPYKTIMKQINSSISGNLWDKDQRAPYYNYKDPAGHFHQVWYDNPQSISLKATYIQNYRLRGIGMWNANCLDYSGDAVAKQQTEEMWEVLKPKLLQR
inactive: [1] 0.088 | [2] -0.046 | [3] -0.268 | [4] -0.002 | entinostat 0.058 | vorinostat -0.017 | citarinostat -0.026 | silmitasertib -0.003 | [5] 0.051 | [6] -0.023 | entospletinib 0.049

CCNH (UniProt P51946)
Chain of UniProt P51946 (P51946 whole entry, looked up): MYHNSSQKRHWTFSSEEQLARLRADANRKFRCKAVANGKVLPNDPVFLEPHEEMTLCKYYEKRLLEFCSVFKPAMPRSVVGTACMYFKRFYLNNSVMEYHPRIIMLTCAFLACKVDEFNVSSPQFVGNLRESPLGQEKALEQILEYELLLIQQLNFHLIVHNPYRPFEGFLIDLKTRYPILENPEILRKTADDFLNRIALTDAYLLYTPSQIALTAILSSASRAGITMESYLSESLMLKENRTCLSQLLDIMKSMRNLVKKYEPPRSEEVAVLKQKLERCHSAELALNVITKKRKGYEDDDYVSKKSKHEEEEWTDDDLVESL
inactive: [1] -0.043 | [2] -0.009 | [3] 0.024 | [4] -0.02 | entinostat -0.006 | vorinostat -0.028 | citarinostat 0.015 | silmitasertib 0.02 | [5] -0.083 | [6] -0.027 | entospletinib -0.019

C1D (UniProt Q13901)
Chain of UniProt Q13901 (Q13901 whole entry, looked up): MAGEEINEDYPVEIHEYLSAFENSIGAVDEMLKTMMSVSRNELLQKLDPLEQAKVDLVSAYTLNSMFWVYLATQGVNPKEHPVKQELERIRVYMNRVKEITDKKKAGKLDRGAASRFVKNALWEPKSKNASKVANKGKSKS
inactive: [1] 0.187 | [3] 0 | [4] 0.033 | entinostat -0.012 | vorinostat 0.116 | citarinostat 0.067 | silmitasertib 0.072 | [5] 0.003 | [6] 0.008 | entospletinib -0.043
active: [2] 0.322

COX5B (UniProt P10606)
Chain of UniProt P10606 (P10606 whole entry, looked up): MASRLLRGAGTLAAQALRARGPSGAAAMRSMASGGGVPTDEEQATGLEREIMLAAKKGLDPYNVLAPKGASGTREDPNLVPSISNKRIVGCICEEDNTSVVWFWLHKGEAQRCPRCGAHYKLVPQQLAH
inactive: [1] 0.041 | [2] 0.031 | [3] 0.053 | [4] -0.015 | entinostat -0.006 | vorinostat -0.151 | citarinostat 0.02 | silmitasertib -0.04 | [5] -0.131 | [6] 0.034 | entospletinib 0.005

CBX1 (UniProt P83916)
Chain of UniProt P83916 (P83916 whole entry, looked up): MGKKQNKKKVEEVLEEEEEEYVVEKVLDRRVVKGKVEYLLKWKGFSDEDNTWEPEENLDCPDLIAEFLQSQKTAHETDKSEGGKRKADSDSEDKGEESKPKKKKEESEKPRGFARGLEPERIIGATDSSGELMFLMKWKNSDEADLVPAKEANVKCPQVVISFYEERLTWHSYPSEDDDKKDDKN
inactive: [1] 0.02 | [2] -0.032 | [3] 0.025 | [4] 0.004 | entinostat 0.017 | vorinostat -0.036 | citarinostat -0.035 | silmitasertib 0.045 | [5] 0.006 | [6] -0.034 | entospletinib 0.066

CHMP4B (UniProt Q9H444)
active: [1] 0.255
inactive: [2] -0.011 | [3] -0.065 | [4] -0.001 | entinostat 0.108 | vorinostat 0.024 | citarinostat -0.044 | silmitasertib -0.016 | [5] 0.014 | [6] 0.022 | entospletinib 0.044

COX7C (UniProt P15954)
Chain of UniProt P15954 (P15954 whole entry, looked up): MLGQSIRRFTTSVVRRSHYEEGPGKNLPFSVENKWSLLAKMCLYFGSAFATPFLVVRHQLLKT
inactive: [1] 0.009 | [2] 0.048 | [3] -0.013 | [4] 0.046 | entinostat 0.014 | vorinostat -0.017 | citarinostat 0.079 | silmitasertib -0.003 | [5] -0.089 | [6] -0.059 | entospletinib -0.074

CLINT1 isoform 3 (UniProt Q14677)
inactive: [1] 0.106 | [2] -0.027 | [3] 0.078 | [4] 0.058 | entinostat -0.052 | vorinostat -0.035 | citarinostat -0.048 | silmitasertib 0.008 | [5] 0.024 | [6] 0.015 | entospletinib 0.111

CAVIN1 (UniProt Q6NZI2)
inactive: [1] 0.034 | [2] -0.07 | [3] 0.046 | [4] 0.074 | entinostat 0.008 | vorinostat 0.004 | citarinostat -0.004 | silmitasertib 0.041 | [5] 0.108 | [6] -0.087 | entospletinib 0.076

CCDC9 (UniProt Q9Y3X0)
inactive: [1] 0.021 | [2] 0.034 | [3] 0.121 | [4] 0.02 | entinostat -0.088 | vorinostat -0.051 | citarinostat -0.069 | silmitasertib -0.051 | [5] 0.021 | [6] -0.015 | entospletinib 0.115

CDAN1 (UniProt Q8IWY9)
inactive: [1] -0.033 | [2] -0.042 | [3] -0.192 | [4] -0.091 | entinostat 0.051 | vorinostat 0.022 | citarinostat -0.011 | silmitasertib 0.095 | [5] 0.036 | [6] -0.018 | entospletinib 0.023

CNOT4 isoform 6 (UniProt O95628)
inactive: [1] 0.033 | [2] -0.046 | [3] -0.074 | [4] -0.026 | entinostat -0.009 | vorinostat 0.052 | citarinostat 0.038 | silmitasertib 0.023 | [5] -0.043 | [6] -0.037 | entospletinib -0.008

CCDC59 (UniProt Q9P031)
inactive: [1] -0.033 | [2] 0.122 | [3] 0.166 | [4] 0.139 | entinostat -0.149 | vorinostat -0.099 | citarinostat -0.178 | silmitasertib 0.154 | [5] 0.21 | [6] 0.07 | entospletinib 0.002

CPT1A (UniProt P50416)
inactive: [1] -0.068 | [2] -0.012 | [3] 0.117 | [4] -0.001 | entinostat -0.005 | vorinostat -0.017 | citarinostat 0.053 | silmitasertib 0.037 | [5] -0.014 | [6] 0.071 | entospletinib 0.019

CLCN3 isoform 2 (UniProt P51790)
Chain of UniProt P51790 (P51790 whole entry, looked up): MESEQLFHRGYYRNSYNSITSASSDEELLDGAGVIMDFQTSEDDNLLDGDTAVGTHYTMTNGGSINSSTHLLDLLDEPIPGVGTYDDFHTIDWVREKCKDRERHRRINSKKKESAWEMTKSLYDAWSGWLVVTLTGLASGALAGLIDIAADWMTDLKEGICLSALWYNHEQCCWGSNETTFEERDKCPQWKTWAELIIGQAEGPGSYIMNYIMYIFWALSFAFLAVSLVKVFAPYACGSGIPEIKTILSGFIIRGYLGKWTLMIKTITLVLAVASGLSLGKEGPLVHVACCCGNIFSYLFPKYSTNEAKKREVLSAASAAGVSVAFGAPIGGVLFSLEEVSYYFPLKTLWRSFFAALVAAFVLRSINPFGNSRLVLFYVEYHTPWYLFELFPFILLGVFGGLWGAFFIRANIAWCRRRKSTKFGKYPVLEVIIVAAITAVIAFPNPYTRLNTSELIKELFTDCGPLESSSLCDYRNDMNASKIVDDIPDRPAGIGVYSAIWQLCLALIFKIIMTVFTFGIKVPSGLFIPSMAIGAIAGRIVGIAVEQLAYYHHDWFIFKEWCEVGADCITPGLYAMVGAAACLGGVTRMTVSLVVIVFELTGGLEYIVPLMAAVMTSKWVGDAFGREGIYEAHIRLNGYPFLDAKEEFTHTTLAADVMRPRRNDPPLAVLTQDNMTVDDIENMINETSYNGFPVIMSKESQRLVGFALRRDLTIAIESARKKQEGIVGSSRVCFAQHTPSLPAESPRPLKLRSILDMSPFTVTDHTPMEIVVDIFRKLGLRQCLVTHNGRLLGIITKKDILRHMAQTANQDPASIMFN
inactive: [1] 0.013 | [2] 0.014 | [3] -0.17 | [4] 0.024 | entinostat 0.019 | vorinostat 0.037 | citarinostat -0.002 | silmitasertib -0.015 | [5] -0.002 | [6] 0.283 | entospletinib -0.039

CPQ (UniProt Q9Y646)
Chain of UniProt Q9Y646 (Q9Y646 whole entry, looked up): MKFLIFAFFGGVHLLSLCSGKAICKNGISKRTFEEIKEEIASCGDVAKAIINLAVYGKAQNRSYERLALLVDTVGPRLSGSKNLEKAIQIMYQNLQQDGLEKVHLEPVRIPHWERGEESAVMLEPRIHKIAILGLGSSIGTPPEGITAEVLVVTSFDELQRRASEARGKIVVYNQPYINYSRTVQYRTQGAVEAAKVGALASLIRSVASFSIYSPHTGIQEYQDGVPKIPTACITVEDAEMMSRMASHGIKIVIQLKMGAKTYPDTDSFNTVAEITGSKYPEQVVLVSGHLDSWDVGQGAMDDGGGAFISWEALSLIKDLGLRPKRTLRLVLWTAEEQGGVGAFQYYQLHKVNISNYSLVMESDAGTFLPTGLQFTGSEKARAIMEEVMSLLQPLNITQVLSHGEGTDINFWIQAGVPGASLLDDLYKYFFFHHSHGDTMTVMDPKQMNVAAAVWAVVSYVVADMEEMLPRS
inactive: [1] 0.083 | [2] -0.01 | [3] -0.011 | [4] 0.072 | entinostat 0.012 | vorinostat -0.043 | citarinostat 0.038 | silmitasertib -0.004 | [5] 0.03 | [6] 0.009 | entospletinib 0.011
